TrxR1 substrate – substrates of rat thioredoxin reductase 1; O89049; purified TrxR1 substrate turnover, NADPH consumption readout; Potency, µM (series often up to 114 µM), without a hit: at the top dose activity change, negative = substrate turnover; actives 0.01% (n = 390,000); AID 588456; also: potency is read from the fitted curve at half-maximal effect; nearly all actives have a fitted effect of over 50% in size
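Rat TrxR1, dispensed at 90 nM, was prereduced with 400 uM NADPH (final) for 5 min at ~22 deg C, then incubated with compound 15 min before 400 uM selenite. A first-read NADPH fluorescence drop versus no-compound background flagged substrates.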
GALK inh – blocks human galactokinase activity; P51570; Purified GALK, Kinase-Glo residual ATP luminescence; Potency, µM (top dose mostly 57.5 µM), for the others: at the top dose activity change, negative = inhibition, most hits filed as inhibitors; actives 0.007% (n = 270,000); AID 1868; also: potency is read from the fitted curve at half-maximal effect
Target sequence (P51570 whole entry, looked up): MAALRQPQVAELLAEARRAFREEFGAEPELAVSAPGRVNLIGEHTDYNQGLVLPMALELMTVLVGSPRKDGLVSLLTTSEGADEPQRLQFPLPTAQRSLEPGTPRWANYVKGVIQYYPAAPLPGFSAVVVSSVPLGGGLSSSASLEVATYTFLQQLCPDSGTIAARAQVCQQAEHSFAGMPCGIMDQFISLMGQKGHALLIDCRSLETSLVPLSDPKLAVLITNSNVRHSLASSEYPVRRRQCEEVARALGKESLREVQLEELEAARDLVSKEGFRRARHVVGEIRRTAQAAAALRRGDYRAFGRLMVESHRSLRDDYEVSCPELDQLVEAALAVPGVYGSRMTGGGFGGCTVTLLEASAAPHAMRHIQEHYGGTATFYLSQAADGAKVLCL
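Kinase-Glo Plus luminescence measured ATP left after a 1 h room-temperature reaction. The reaction used 5 nM GALK, 100 uM galactose and 35 uM ATP at pH 8.0 (20 mM HEPES, 5 mM MgCl2, 60 mM NaCl, 1 mM DTT, 0.01% BSA).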
rTrxR1 inhibitor – blocks rat thioredoxin reductase 1 | actives 1% (n = 390,000) | recombinant rTrxR1, NADPH fluorescence consumption, selenite substrate | AID 588453 | Potency, µM (titrated, usually from 114 µM), for the others: at the highest dose activity change, negative = inhibition, hits mostly inhibitors | O89049; also: potency is read from the fitted curve at half-maximal effect; nearly all actives have a fitted effect of over 65% in size
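Rat TrxR1 (90 nM in the dispensed reagent) was pre-reduced with 400 uM NADPH for 5 min at room temperature, then incubated with compound for 15 min. After 400 uM selenite was added, NADPH fluorescence (Ex 340/Em 450 nm) was followed for 8 min.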
Giardia killer – Giardia lamblia killing; Giardia lamblia trophozoite viability; activity change, % at 7.66 µM, hits read low; actives 0.15% (n = 340,000); AID 540267; in the data active = activity change below about -80%; inconclusive = between about -30% and that limit;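 also: parasites exposed to compound for two days anaerobically before the ATP read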
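Each well holds 100 Giardia trophozoites and compound. After two days (48 hrs) at 37 deg C in anaerobic conditions, ATP is quantified by luminescence.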
Coupling enz – inhibits coupling enzyme system, counter-screen for aldolase hits. coupling enzyme system counterscreen, AmpLite Red fluorescence. activity change, negative = inhibition, % at 58.2 µM, hits read low. actives 0.67% (n = 290,000). AID 2472; in the data active = activity change below about -30%
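Activity here indicates interference with the coupling reaction, not aldolase inhibition. Compounds at 57.5 uM final met coupling enzymes for 10 min at RT; substrate and AmpLite Red detection followed, with a 525/598 nm fluorescence read after 20 min.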
PI4K2A inh – PI4K2A (human) kinase inhibition; Q9BTU6; purified PI4K2A, ADP-Glo luminescence, 1 h; hits give low values; activity change, negative = inhibition, % at 76.9 µM; actives 0.13% (n = 420,000); in the data active = activity change below about -50%; inconclusive = mostly about -30% to -49%;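 also: -100% = wells without enzyme as full effect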
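PI4K2A activity was measured by ADP-Glo luminescence: enzyme (4 ug/mL stock) and phosphatidylinositol (1.2 mM stock) in Tris pH 7.5/MgCl2/EGTA/Triton X-100 buffer were reacted with ATP (300 microM stock) for one hour at ambient temperature.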
* marks the source's active call; other numbers are inactive results; ? = inconclusive; / = no result shown; ! = not active in a repeat; [ ] = another dose, or the depositor's remark. In the library only some 1.5% were active in any assay of this set; here they are far more common. Unless noted, calls follow the shape of the dose curve; as a rule, active = well fitted curve in the direction sought with a large enough effect; inconclusive = small, poorly fitted or top-dose-only effect, or another doubt; inactive = no such curve, though single readings can be large; an effect the other way counts as inactive or inconclusive. Unless noted, % is scaled to controls: 0 for no effect and ±100 for the full control effect.

SMILES	TrxR1 substrate	GALK inh	rTrxR1 inhibitor	Giardia killer	Coupling enz	PI4K2A inh
CN(C)S(=O)(=O)c1cccc(NC(=S)Nc2cccc3cnccc23)c1	-5%	-26%	40µM*	6	-53*	?
Oc1c(C(c2ccccc2)N2CCOCC2)ccc2ccccc12 (centres undefined)	-12%	/	3.2µM*	2	/	2
Cc1noc(NS(=O)(=O)c2ccc(NC(=O)c3ccc(Br)cc3)cc2)c1C	0%	/	7%	/	/	0
COc1ccc(N=Cc2c(O)ccc3ccccc23)cc1	-6%	0%	3%	9	-23	-2
COCCn1c(N)c(C(=O)OCc2ccccc2)c2nc3ccccc3nc21	235%	9%	-11%	4	-37*	-27
CCOc1ccc(S(=O)(=O)NCC(c2cccs2)S(=O)(=O)c2ccc(C)cc2)cc1 (centres undefined)	0%[57.1 µM]	/	0.89µM*	/	/	17
Cc1cc(NC(=O)CSc2nc(Cc3ccc(O)cc3)c(C)[nH]2)no1	6%[57.1 µM]	7%	16µM*	-23	-1	-1
Cc1[nH]n(S(=O)(=O)Cc2ccccc2)c(=O)c1N=Nc1ccccc1Cl	-5%	7%	21%[57.1 µM]	-89*	6	1
Oc1c(C=NCc2ccc(F)cc2)[nH]c2ccc(Br)c(Cl)c12	/	0%	/	/	-25	/
COc1cc(/C=C2\N=C(C)OC2=O)cc(OC)c1OC	5%	0%	45µM*	21	2	-19
Cc1ccccc1C(=O)Oc1cc(N)n(S(C)(=O)=O)n1	1%[57.1 µM]	7%	4%[57.1 µM]	0	1	32
O=C(N/N=C/c1ccc(-c2ccccc2[N+](=O)[O-])o1)c1cncc(Br)c1	-11%	-4%	-3%	-11	-13	0
CCc1ccc(S(=O)(=O)/N=C2\C=C(Nc3ccc(O)cc3)C(=O)c3ccccc32)cc1	-11%	6%	-19%	-19	-35*	?
COC(=O)CCC(=O)OC1(C)C(=O)C=C2C=C(C3CC3)N(C3CCCC3)C=C2C1=O (centres undefined)	-4%[57.1 µM]	-1%	18%[57.1 µM]	4	-35*!	-10
O=C(Nc1ccc(Cl)cn1)c1cnn2c1NC(=C1CC1)C=C2C(F)F	6%	/	-6%	/	/	/
Cc1cc(C)c(S(=O)(=O)NCC(c2cccs2)S(=O)(=O)c2ccccc2)c(C)c1 (centres undefined)	5%[57.1 µM]	/	2.5µM*	/	/	13
CCCCS(=O)(=O)Nc1ccc2cn[nH]c2c1	-9%	1%	11%[57.1 µM]	9	-36*	1
O=C(CCN1CCc2ccccc2CC1)c1ccc2c(c1)OCCO2	3%	2%	0.32µM*	-5	1	22
Cc1ccccc1NC(=O)c1nc(S(=O)(=O)Cc2ccccc2F)ncc1Cl	19%	/	3.5µM*	/	/	/
CC(=O)SCC(CC(=O)c1ccc(C)cc1)C(=O)O (centres undefined)	/	/	/	/	/	4
CCNc1ccc(Br)cc(C(=O)/C=C/c2ccc(Cl)cc2)c1=O	-18%	/	35µM*	-3	-28	3
O=C(CS)Nc1ccccc1	/	/	/	/	/	-25
CCS(=O)(=O)c1nc(S(=O)(=O)c2ccc(C)cc2)c(NC(C)c2ccccc2)s1 (centres undefined)	0%	/	13%	/	/	2
CCOC(=O)Cc1csc(NC(=O)c2ccc(Br)s2)n1	/	-2%	/	/	-1	/
O=S(=O)(NCCNCC=Cc1ccc(Br)cc1)c1cccc2cnccc12	-4%	/	15%[0.0914 µM]	/	/	/
SMILES	TrxR1 substrate	GALK inh	rTrxR1 inhibitor	Giardia killer	Coupling enz	PI4K2A inh
O=C(COC(=O)/C=C/c1ccco1)NC1CCCCC1	-12%	/	50µM*	-21	/	1
CCCC(=O)C1=C(O)C(C(=O)OC)C(C)(C)CC1=Nc1ccc(N)cc1 (centres undefined)	3%[57.1 µM]	0%	14%[57.1 µM]	7	4	2
Fc1ccc(CSc2ccc(-c3ccco3)nn2)cc1	-1%	0%	?	-11	0	-4
CCN(CC)C(=O)CSc1nnc2nnc3cc(C)ccc3n12	-20%	6%	-21%	-17	1	1
O=C(NC1CCCC(C(F)(F)F)C1)c1ccc([N+](=O)[O-])o1 (centres undefined)	-3%	/	-27%	-91*	/	-4
O=C(CNc1ccccc1)N/N=C/c1ccc([N+](=O)[O-])o1	4%	1%	-68%[57.1 µM]	-105*	1	-6
COC(=O)C1=C(C)N(c2ccc(F)c(Cl)c2)C(=O)C1	7%	0%	14µM*	-9	0	12
COc1ccc(-n2c(SCC(=O)Nc3ccc(S(=O)(=O)Nc4nccs4)cc3)nnc2-c2ccco2)cc1	/	/	/	/	/	9
COc1ccc(/C=N/Nc2cc(=O)n(C)c(=O)n2C)cc1OC	-10%	2%	-21%	-4	-35*	-13
CC(C)(C)n1ncc2c(=O)n(Cc3cccc(C#N)c3)cnc21	-5%	/	10%	/	/	/
Cc1ccc(CN=Cc2[nH]c3ccc(Br)c(Cl)c3c2O)cc1	-7%	3%	?	8	-40*	1
COC(=O)CCS(=O)(=O)c1nc(-c2ccccc2)cc(C(F)(F)F)n1	2%	-3%	18µM*	-10	3	17
NS(=O)(=O)c1cc2c(cc1Cl)CN(C1CCCCC1)C2=O	/	/	/	/	/	1
S=C(Nc1ccc2nc(-c3ccccn3)c(-c3ccccn3)nc2c1)N1CCOCC1	6%[57.1 µM]	-2%	13%[57.1 µM]	-15	-41*	0
Cc1ccc(C)c2[nH]c(=O)c(CN(Cc3nnnn3C3CCCCC3)CC3CCCO3)cc12 (centres undefined)	-1%	-3%	?	9	-37*	12
COC(=O)C1CN(Cc2cn(Cc3ccc(C)cc3)nn2)CCS(=O)(=O)N1Cc1ccc(F)cc1 (centres undefined)	/	/	/	/	/	-1
Cc1cc(C)cc(NC(=O)c2cc(C)nc3c2c(C)nn3-c2ccccc2)c1	41%	/	79µM*	/	/	2
COc1ccc(-n2ccc(-c3nn(-c4cccc(C(F)(F)F)c4)ccc3=O)n2)cc1	-5%	-1%	-4%	-2	-7	6
Cc1cccc(CSc2nc3c(c(-c4cccs4)c2C#N)CN(C)CC3)c1	-5%	1%	?	-11	-7	2
CC(=O)c1ccc(-n2c(CCC(=O)O)ccc2-c2cccs2)cc1	3%	-1%	32µM*	10	20	1
N#CC1=C(N)N(c2ccc(F)cc2)C2=C(C1c1ccc(O)cc1)S(=O)(=O)CC2 (centres undefined)	9%[57.1 µM]	-6%	7.9µM*	0	-26	-5
Cc1ccc(S(=O)(=O)CCC(=O)N2CCN(c3ccc([N+](=O)[O-])cc3)CC2)cc1	-2%	9%	28µM*	1	0	0
C#CCNC(=O)C[C@H]1C[C@@]2(C(=O)OC)C(=C[C@H](COCc3ccccc3)O[C@@H]2C)N(CCc2ccc(OC)c(OC)c2)C1=O	/	/	/	/	/	4

Screening data: PubChem BioAssay, National Center for Advancing Translational Sciences (NCATS)
